Experiment [1] deals with Estrogen receptor (Homo sapiens) (UniProt P03372). The experiment is described as follows: qHTS assay for small molecule antagonists of estrogen receptor alpha signaling (AID 588513; active means well fitted curve in the direction sought with a large enough effect in the signal ratio, with a control signal flat, not every such curve was filed as active; the % refers to the signal ratio; further: potency means the concentration at half of the fitted maximal effect). In short, it runs like this:
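Fluorescence from CCF4 substrate after 2 h at room temperature gave reporter activity; cells had been exposed to compound and 0.5nM 17-beta-estradiol for 18 h at 37 C. Hill-equation fitting yielded IC50 and maximal response.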
Background: qHTS replaces the single test concentration by a dilution series.

For experiment [2], the target named is Androgen receptor (Homo sapiens) (UniProt P10275). Kind of experiment: qHTS assay for small molecule agonists of androgen receptor signaling (AID 588515; active means well fitted curve in the direction sought with a large enough effect in the signal ratio, with a control signal flat; the % refers to the signal ratio; further: potency means the concentration at half of the fitted maximal effect). The conditions noted are these: AR-UAS-bla HEK293, beta-lactamase ratio, agonist 16 h; activation: stronger effect = higher value. Summed up: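 EC50 and efficacy came from Hill fits of titrations (up to 92 uM) normalized to 30 nM R1881 as 100% and DMSO as 0%. Compound exposure was 16 h at 37 C on AR-UAS-bla HEK293 cells, with a 405/460/530 nm CCF4 fluorescence read.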

The target is the same in experiment [3]. Kind of experiment: qHTS assay for small molecule antagonists of androgen receptor signaling (AID 588516; active means well fitted curve in the direction sought with a large enough effect in the signal ratio, with a control signal flat, not every such curve was filed as active; the % refers to the signal ratio; further: on the % scale 0 is the no-effect control and ±100 the full control effect). In short, it runs like this:
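Cells were plated and incubated 5 h, compounds added in titration, then R1881 (10 nM final) as agonist. After 16 h at 37 C, CCF4 substrate was loaded for 2 h at room temperature and fluorescence measured.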

For experiment [4], the target named is Peroxisome proliferator-activated receptor delta (Homo sapiens) (UniProt Q03181). The experiment is described as follows: qHTS assay for small molecule antagonists of peroxisome proliferator-activated receptor delta signaling (AID 588535; active means well fitted inhibition curve with a large enough effect in the signal ratio, with a control signal flat, not every such curve was filed as active; the % refers to the signal ratio). In short, it runs like this: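 Cell-based beta-lactamase assay in antagonist mode: 4000 HEK293T PPAR-delta-UAS-bla cells per well, 5 hr preincubation then 18 hr compound incubation at 37 C. IC50 obtained by Hill equation fitting.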

Experiment [5] concerns the target Thyroid hormone receptor beta (Homo sapiens) (UniProt P10828). Kind of experiment: qHTS assay for small molecule antagonists of thyroid hormone receptor beta signaling (AID 588547; active means well fitted inhibition curve with a large enough effect in the signal ratio, with a control signal flat, not every such curve was filed as active; the % refers to the signal ratio;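 further: cells stimulated with 0.4 nM T3 agonist during compound exposure; series mostly up to about 77 µM; on the % scale 0 is the no-effect control and ±100 the full control effect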). The note with it: TR-UAS-bla HEK293, beta-lactamase ratio, antagonist mode, 18 h. In short, it runs like this:
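Inhibition of T3-driven (0.4nM final) beta-lactamase reporter activity was measured over 0.59 nM to 92 uM compound after 18 h at 37 C. The cells were GripTite HEK293 TR-UAS-bla in charcoal/dextran-stripped serum, with CCF4 ratio read-out and IC50 from Hill fits.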

In experiment [6] the target is Bile acid receptor (Homo sapiens) (UniProt Q96RI1). The experiment is described as follows: qHTS assay for small molecule antagonists of farnesoid X receptor signaling (AID 588526). Further: on the % scale 0 is the no-effect control and ±100 the full control effect. Summed up: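 Beta-lactamase reporter antagonist mode: HEK293T FXR-UAS-bla cells, titrated compound, CDCA stimulation, 16 h 37 C, CCF4 dye 2 h RT. Data normalized to CDCA 50 uM and DMSO; Hill-fit IC50.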

Experiment [7] concerns the target Glucocorticoid receptor (Homo sapiens) (UniProt P04150). Kind of experiment: qHTS assay for small molecule agonists of glucocorticoid receptor signaling (AID 588532; active means well fitted curve in the direction sought with a large enough effect in the signal ratio, with a control signal flat; the % refers to the signal ratio;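 further: 100% = dexamethasone at 0.1 µM and 0% = DMSO only wells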). The note with it: HeLa MMTV-bla, beta-lactamase ratio, agonist, 18 h; stronger effect = higher value; percent of dexamethasone control, DMSO zero. Summed up: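 Using MMTV-bla HeLa cells in medium with 1% stripped FBS and 25 mM HEPES, compounds were titrated and incubated overnight-length (18 h). Beta-lactamase cleavage of CCF4 was quantified by dual-emission fluorescence.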

For experiment [8] the target is unchanged. The experiment is described as follows: qHTS assay for small molecule antagonists of glucocorticoid receptor signaling (AID 588533; active means well fitted inhibition curve with a large enough effect in the signal ratio, with a control signal flat, not every such curve was filed as active; the % refers to the signal ratio;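 further: cells stimulated with 2 nM dexamethasone as agonist; on the % scale 0 is the no-effect control and ±100 the full control effect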). In short, it runs like this: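 Antagonist-mode qHTS: compound titrations added to GRE-bla HeLa cells, then dexamethasone 2 nM final; 18 h, 37 C. CCF4 FRET fluorescence normalized to dexamethasone and DMSO; IC50 from Hill fit.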

A short description of experiment [9]: qHTS assay for small molecule agonists of the antioxidant response element (ARE) signaling pathway (AID 651741; active means well fitted activation curve with a large enough effect in the signal ratio; the % refers to the signal ratio; further: potency means the concentration at half of the fitted maximal effect; on activation: % of control where 0% means no effect). In short, it runs like this:
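Seeding 2,000 ARE-bla HepG2 cells per well preceded a 5 h incubation at 37 C/5% CO2 and a 16 h compound exposure at 37 C. Beta-lactamase reporter activity was then quantified by fluorescence after 2 h with LiveBLAzer B/G FRET substrate.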

For experiment [10], the target named is Estrogen receptor (Homo sapiens) (UniProt P03372). Kind of experiment: qHTS assay for small molecule agonists of estrogen receptor alpha signaling (AID 588514). Further: nearly all actives have a fitted effect of over 70% in size. Further: potency means the concentration at half of the fitted maximal effect.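 On activation: 0% = vehicle only and 100% = reference agonist.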 Summed up:
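ER-alpha-UAS-bla GripTite HEK 293 cells in medium with 2% charcoal/dextran-treated FBS were treated with compound titrations at 37 C for 18 hrs; beta-lactamase reporter read by CCF4 fluorescence after 2 hrs at RT.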

Molecules are shown by their SMILES. Values joined by “and” are separate entries in the source; they are usually repeats but may differ in a detail not shown here. Identical values can stand only once. Records with an inconclusive call do not appear. Unmarked numbers belong to inactive results. Active and inactive are the calls of the source. Unless noted, the call rests on the fitted dose curve.

Androgen receptor (Homo sapiens), sequence (P10275 whole entry, looked up): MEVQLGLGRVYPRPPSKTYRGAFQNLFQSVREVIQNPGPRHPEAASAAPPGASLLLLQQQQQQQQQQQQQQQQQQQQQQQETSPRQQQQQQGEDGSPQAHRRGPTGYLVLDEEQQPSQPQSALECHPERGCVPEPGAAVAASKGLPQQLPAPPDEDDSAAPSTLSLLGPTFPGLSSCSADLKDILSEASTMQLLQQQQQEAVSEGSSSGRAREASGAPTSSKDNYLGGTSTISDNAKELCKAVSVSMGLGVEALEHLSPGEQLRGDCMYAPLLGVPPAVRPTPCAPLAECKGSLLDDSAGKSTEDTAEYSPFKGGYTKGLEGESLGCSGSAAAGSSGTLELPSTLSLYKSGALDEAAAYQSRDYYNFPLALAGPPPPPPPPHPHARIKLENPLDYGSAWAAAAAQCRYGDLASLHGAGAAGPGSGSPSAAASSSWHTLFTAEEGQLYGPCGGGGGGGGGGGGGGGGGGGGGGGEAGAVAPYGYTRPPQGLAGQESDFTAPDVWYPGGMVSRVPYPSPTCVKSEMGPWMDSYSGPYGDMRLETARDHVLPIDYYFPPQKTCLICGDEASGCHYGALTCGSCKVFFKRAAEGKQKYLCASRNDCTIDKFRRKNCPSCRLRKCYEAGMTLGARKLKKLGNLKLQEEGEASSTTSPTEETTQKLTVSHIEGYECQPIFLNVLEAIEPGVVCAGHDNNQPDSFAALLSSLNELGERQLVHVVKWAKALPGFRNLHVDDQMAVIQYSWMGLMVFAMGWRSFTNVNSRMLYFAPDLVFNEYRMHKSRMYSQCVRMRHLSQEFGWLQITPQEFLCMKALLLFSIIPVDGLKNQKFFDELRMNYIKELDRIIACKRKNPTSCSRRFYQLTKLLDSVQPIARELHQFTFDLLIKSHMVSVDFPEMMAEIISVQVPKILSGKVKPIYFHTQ
Estrogen receptor (Homo sapiens), sequence (P03372 whole entry, looked up): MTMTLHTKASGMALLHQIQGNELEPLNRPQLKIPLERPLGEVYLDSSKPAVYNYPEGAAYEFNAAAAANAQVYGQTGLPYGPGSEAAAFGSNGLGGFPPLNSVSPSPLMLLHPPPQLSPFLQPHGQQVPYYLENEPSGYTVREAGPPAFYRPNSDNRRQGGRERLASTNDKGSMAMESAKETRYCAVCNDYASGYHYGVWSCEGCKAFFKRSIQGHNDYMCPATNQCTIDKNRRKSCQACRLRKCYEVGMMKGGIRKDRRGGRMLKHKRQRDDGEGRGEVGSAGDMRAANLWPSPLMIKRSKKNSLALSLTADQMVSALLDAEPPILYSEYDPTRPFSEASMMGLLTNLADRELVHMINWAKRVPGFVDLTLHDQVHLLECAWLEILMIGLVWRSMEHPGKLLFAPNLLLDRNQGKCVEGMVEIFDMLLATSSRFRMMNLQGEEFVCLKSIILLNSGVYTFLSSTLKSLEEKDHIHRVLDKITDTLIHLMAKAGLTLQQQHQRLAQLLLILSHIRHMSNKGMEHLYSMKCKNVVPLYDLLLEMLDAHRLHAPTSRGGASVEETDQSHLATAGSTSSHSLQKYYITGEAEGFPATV
Glucocorticoid receptor (Homo sapiens), sequence (P04150 whole entry, looked up): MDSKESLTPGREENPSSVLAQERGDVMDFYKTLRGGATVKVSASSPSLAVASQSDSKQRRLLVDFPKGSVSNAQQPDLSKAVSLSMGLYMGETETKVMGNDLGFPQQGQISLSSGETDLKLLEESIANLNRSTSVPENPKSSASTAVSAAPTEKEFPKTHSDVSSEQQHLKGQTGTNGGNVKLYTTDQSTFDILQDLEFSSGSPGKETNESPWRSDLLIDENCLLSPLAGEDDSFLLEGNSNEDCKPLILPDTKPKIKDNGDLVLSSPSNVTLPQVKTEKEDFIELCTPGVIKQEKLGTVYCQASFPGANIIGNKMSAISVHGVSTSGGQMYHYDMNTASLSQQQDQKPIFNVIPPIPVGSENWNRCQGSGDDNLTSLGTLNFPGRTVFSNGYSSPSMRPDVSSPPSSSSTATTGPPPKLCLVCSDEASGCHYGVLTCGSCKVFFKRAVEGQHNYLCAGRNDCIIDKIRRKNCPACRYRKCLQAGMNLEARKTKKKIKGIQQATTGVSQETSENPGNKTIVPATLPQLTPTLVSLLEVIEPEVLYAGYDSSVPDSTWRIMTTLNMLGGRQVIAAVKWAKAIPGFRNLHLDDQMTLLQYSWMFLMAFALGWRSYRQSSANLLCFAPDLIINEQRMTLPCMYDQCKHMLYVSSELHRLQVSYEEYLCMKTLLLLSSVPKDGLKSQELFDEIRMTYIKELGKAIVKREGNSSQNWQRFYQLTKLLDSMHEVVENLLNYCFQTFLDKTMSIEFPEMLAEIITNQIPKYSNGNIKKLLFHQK
Bile acid receptor (Homo sapiens), sequence (Q96RI1 whole entry, looked up): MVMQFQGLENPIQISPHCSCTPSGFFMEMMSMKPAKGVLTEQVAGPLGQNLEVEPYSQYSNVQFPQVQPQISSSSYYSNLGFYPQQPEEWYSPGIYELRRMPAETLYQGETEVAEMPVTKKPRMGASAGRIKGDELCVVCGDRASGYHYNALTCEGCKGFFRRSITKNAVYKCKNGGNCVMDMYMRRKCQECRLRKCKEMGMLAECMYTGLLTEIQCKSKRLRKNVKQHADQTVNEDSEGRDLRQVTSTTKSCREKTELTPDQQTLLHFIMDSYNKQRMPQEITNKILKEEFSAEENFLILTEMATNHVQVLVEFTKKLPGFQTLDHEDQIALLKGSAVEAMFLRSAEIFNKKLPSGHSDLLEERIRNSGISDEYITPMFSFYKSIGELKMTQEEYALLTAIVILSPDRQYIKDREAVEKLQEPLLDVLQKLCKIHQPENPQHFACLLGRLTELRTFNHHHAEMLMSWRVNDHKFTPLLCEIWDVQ
Peroxisome proliferator-activated receptor delta (Homo sapiens), sequence (Q03181 whole entry, looked up): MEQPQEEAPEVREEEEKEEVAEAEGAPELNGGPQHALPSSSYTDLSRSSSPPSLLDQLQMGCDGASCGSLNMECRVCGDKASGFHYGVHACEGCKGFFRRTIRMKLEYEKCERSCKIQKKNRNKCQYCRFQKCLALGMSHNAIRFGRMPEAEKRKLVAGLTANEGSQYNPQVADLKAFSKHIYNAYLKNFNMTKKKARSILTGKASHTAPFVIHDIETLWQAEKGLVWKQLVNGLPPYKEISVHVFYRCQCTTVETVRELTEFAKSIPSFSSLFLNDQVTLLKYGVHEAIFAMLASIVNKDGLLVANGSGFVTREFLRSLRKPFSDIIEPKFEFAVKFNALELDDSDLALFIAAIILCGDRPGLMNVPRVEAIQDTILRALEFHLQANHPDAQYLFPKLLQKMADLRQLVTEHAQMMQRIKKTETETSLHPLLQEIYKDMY
Thyroid hormone receptor beta (Homo sapiens), sequence (P10828 whole entry, looked up): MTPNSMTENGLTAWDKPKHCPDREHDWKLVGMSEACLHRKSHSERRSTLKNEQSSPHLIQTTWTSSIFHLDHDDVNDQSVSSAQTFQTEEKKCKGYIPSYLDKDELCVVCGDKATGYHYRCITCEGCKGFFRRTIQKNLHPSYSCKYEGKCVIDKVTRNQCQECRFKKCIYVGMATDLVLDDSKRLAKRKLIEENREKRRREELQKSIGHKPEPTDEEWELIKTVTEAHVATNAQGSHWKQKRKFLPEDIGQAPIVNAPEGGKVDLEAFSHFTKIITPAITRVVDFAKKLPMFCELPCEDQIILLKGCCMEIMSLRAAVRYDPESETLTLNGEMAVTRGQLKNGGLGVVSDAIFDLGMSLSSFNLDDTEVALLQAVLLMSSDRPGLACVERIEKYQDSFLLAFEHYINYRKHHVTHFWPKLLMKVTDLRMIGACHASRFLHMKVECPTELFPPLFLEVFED

For `CC1(C)C(C=C(Cl)Cl)[C@H]1C(=O)OCc1cccc(Oc2ccccc2)c1` (stereo not given in full), the Potency entry in [1] and in experiment [4] was “inactive” throughout. For the same compound, the activation in experiment [2] was -0.893%. In addition, in experiment [3], the outcome was inactive. Further, the activity change % (negative = inhibition) in [5] is 5.41%.
On to `CCCCCCCCCCO`, for which the Potency entry in experiment [1], in experiment [6], in experiment [8] and in experiment [9] was “inactive” each time. Also, in experiment [7], the activation is -0.536% and 2.82%. For the same compound, the activity change % (negative = inhibition) in experiment [5] is 16.6% and -15.4%.
For `CCC(=O)OCCc1ccccc1`, the Potency result in [1], in experiment [6], in [8], in experiment [4] and in experiment [9] was “inactive” each time. The activation in experiment [7] was -12.1%. Also, in [5], the activity change % (negative = inhibition) was -6.7%.
Turning to `Cc1ccc(C(C)(C)C)c(O)c1`, the Potency result in experiment [1], in experiment [6] and in experiment [9] was “inactive” each time.
`CCCCCCCCCCCCO`: the Potency result in [1], in experiment [6], in [4] and in [9] was “inactive” each time. For the same compound, in experiment [5], the activity change % (negative = inhibition) was -1.52%.
`C[Si]1(C)N[Si](C)(C)N[Si](C)(C)N1`: the Potency entry in [1], in [10] and in experiment [9] was “inactive” each time. For the same compound, in [5], the activity change % (negative = inhibition) is 17.9%.
In the case of `OCCC(F)(F)C(F)(F)C(F)(F)C(F)(F)C(F)(F)C(F)(F)C(F)(F)C(F)(F)F`, the Potency entry in [1], in [4] and in experiment [9] was “inactive” each time. The activation in experiment [2] was 13.8%. The compound was called inactive in [3].
Take `CCCOC(=O)c1ccc(C(=O)OCCC)nc1`: the Potency result in experiment [1] and in [6] was “inactive” throughout. Besides, the activation in [2] was -11.4%; in experiment [7], -11.2%. Further, in experiment [3], the compound was classed as inactive.
As to `COc1ccccc1NC(=O)CC(C)=O`, the Potency result in experiment [1], in experiment [4] and in experiment [9] was “inactive” each time.
On to `Cc1ccc(N=Nc2c(O)ccc3ccccc23)c([N+](=O)[O-])c1`, for which the Potency result in experiment [10], in [6] and in experiment [8] was “inactive” each time. The activation in experiment [2] was 8.82%; in experiment [7], -1.07%. Further, the result in experiment [3] was inactive. In addition, in experiment [5], the activity change % (negative = inhibition) is -2.29%. Further, in experiment [9], the Potency is 24.3 µM (active).
With `C[Si](C)(C)N[Si](C)(C)C`, the Potency entry in [1] and in experiment [8] was “inactive” throughout. The activation in experiment [7] was -9.44%. Moreover, the activity change % (negative = inhibition) in experiment [5] was -1.93%.
As to `Nc1nc(N)nc(-c2ccccc2)n1`, the Potency result in experiment [1], in [8], in [4] and in experiment [9] was “inactive” throughout. The activation in experiment [7] was -8.55%. In experiment [5], the activity change % (negative = inhibition) was 13.3%.
Turning to `CCCCCCCCCCCC(=O)N(C)CC(=O)O`, the Potency result in experiment [1] is “inactive”. Further, the activation in experiment [7] was -0.898%. In addition, in experiment [5], the activity change % (negative = inhibition) was 5.42%.
`CC1(C)CC(N)CC(C)(CN)C1` (stereo not given): the Potency entry in [1], in [8], in experiment [4] and in [9] was “inactive” each time. The activation in experiment [7] is 10.3%.
As to `Fc1ccc(Br)cc1`, the Potency result in [1] and in [8] was “inactive” each time. Moreover, in [7], the activation was 9.16%.
Consider `O=S(c1ccc(Cl)cc1)c1cc(Cl)c(Cl)cc1Cl` (stereo not given), for which the Potency entry in experiment [10], in experiment [6] and in experiment [4] was “inactive” throughout. Also, the values for the activation in experiment [2] and in [7] were -11.5% and 1.68%, respectively. In addition, in [5], the activity change % (negative = inhibition) is -2.9%. For the same compound, the Potency in experiment [9] is 54.5 µM (active).
As to `CCCCCCCCCC[N+](C)(C)Cc1ccccc1`, in experiment [10], the Potency was 1.12 µM (active). Further, the activation is -12.2% in experiment [2] and -4.12% in [7]. The Potency result in experiment [8] was “inactive”.
In the case of `C[C@]12CCC(=O)C=C1CC[C@@H]1[C@@H]2[C@@H](O)C[C@]2(C=O)[C@@H](C(=O)CO)CC[C@@H]12`, the Potency entry in experiment [10], in experiment [6] and in experiment [9] was “inactive” in each case. For the same compound, the Potency in [2] is 15.8 µM (active). Further, the activity change % (negative = inhibition) in experiment [5] was 7.91%.
Regarding `O=C(O)CN(CCO)CCN(CC(=O)O)CC(=O)O`, the Potency result in experiment [10], in [6], in experiment [8], in experiment [4] and in experiment [9] was “inactive” throughout. In addition, the figures for the activation in experiment [2] and in [7] were 3.88% and -10.4%, respectively. Further, in [3], the compound was classed as inactive. Also, in experiment [5], the activity change % (negative = inhibition) was -8.14%.
As to `O=C(O)c1cccc(C(=O)O)c1`, the Potency entry in experiment [1], in [8] and in [9] was “inactive” in each case. For the same compound, the activation in experiment [7] is -2.7%.
`CC(C)OB(OC(C)C)OC(C)C`: the Potency result in experiment [1], in [8] and in [9] was “inactive” in each case.
Consider `Cc1ccc(Cl)cc1Cl`, for which the Potency result in [1], in experiment [8] and in [9] was “inactive” each time. Also, the activation in experiment [7] is -2.65%. In experiment [5], the activity change % (negative = inhibition) is -1.13%.
As for `C/C(=C\C(C)CC(C)CC(C)C)C1CC(=O)OC1=O` (stereo not given), the Potency entry in [1] and in [4] was “inactive” throughout. For the same compound, in experiment [7], the activation was -4.02%. Further, in [5], the activity change % (negative = inhibition) was 0.311%.
Consider `Nc1ccc(N)c2c1C(=O)c1c(N)ccc(N)c1C2=O`, for which the Potency result in experiment [10], in experiment [6] and in [8] was “inactive” each time. Moreover, the activation in [2] is 5.62%; in [7], 0.353%. In addition, in experiment [3], the call was inactive. Moreover, the activity change % (negative = inhibition) in experiment [5] was 20.4%. Besides, in experiment [9], the Potency was 27.3 µM (active).
For `Cc1cc(C)c(N)c(Cl)c1`, the Potency result in experiment [1], in experiment [8] and in [9] was “inactive” throughout. The activation in [7] was 5.1%.
`CCCCCc1ccc(N)cc1`: the Potency result in experiment [1], in experiment [4] and in experiment [9] was “inactive” each time. In addition, the activity change % (negative = inhibition) in experiment [5] is 0.338%.
Turning to `CN(C)Cc1cc(CN(C)C)c(O)c(CN(C)C)c1`, the Potency entry in experiment [10], in experiment [6], in experiment [8] and in experiment [9] was “inactive” each time. In addition, the activation in experiment [2] was -17.5%. Also, the result in experiment [3] was inactive.
As to `CCCCOCCOCCOC(C)=O`, the Potency entry in experiment [1], in experiment [8], in experiment [4] and in experiment [9] was “inactive” each time. For the same compound, the activation in [7] was -1.04%. Further, the activity change % (negative = inhibition) in experiment [5] was -10.2%.
On to `CC(C)CCCCCCc1ccc(OCCOCCO)cc1`, for which the Potency in experiment [1] is 28.2 µM [inhibitor] (active).
Regarding `CCCCCCCC/C=C\CCCCCCCCCCCCC`, the Potency entry in [10], in experiment [6], in experiment [8], in experiment [4] and in [9] was “inactive” in each case. The results for the activation in experiment [2] and in [7] were 5.8% and -8.32%, respectively. For the same compound, the result in experiment [3] was inactive.

For the origin of these results see PubChem BioAssay (NCATS).
